ABHD5 PLIN5 PPI – ABHD5-PLIN5 protein interaction inhibition | inhibition, % at 4 µM | actives 0.78% (n = 360,000) | Q00G26+Q8WTS1 | Split G. princeps luciferase complementation, luminescence, 4 h;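 active = inhibition above the mean inhibition across every tested compound plus 3 SD, cut at about 22% in these data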;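 note: 0% = DMSO only wells and the 100% control is not disclosed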
NOD2-RIPK2 inh – blocks binding of human NOD2 to RIPK2 | O43353 | CHO BLA complementation NOD2-RIPK2, CCF4 ratio | inhibition, % at 4.98 µM | actives 0.38% (n = 360,000) | AID 624267; in the data active = inhibition above about 21%;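 note: 0% = vehicle only and 100% = reference blocker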
PRMT1 FP inh – PRMT1 (human) inhibition, primary screen; AID 652257; inhibition, % at 2.79 µM; recombinant PRMT1, activity-based probe fluorescence polarization; actives 1.3% (n = 370,000);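 active = inhibition above about 21% made by adding two undisclosed values, limit read from the data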
TLR4 MyD88 comp – inhibitors of human TLR4-MyD88 binding | O00206+Q99836 | HeLa CL3-4 TLR4/MyD88 BLA complementation, FRET ratio | inhibition, % at 8.4 µM | actives 0.18% (n = 200,000); in the data active = inhibition above about 25%;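 note: 0% = vehicle and 100% = reference inhibitor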
TLR9-MyD88 inh – inhibitors of human TLR9-MyD88 binding; Q9NR96+Q99836; CHO BLA complementation TLR9-MyD88, CCF4 FRET ratio; inhibition, % at 4.98 µM; actives 0.21% (n = 340,000); AID 504734;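 active = inhibition above the mean over all tested compounds plus 3 SD, cut at about 21% in these data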;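 note: 0% = DMSO only wells and 100% = clavulanate BLA inhibitor control wells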
rCAG binder – binds r(CAG) RNA repeats; r(CAG) RNA repeat, TO-PRO-1 dye displacement fluorescence; inhibition, % at 3 µM; actives 1.3% (n = 370,000); AID 651821;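 active = inhibition above the plate cutoff, the mean of all test compounds on that plate plus 3 SD, cut at about 35% in these data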;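 note: 0% = DMSO alone and 100% = 100 µM mitoxantrone as full dye displacement; higher means more dye released from RNA so lower well fluorescence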
ABHD5 PLIN5 conf – confirmation of human ABHD5-PLIN5 interaction inhibitors. actives 67% (n = 2,200). biochemical ABHD5-PLIN5 interaction, luminescence. shares compounds with ABHD5 PLIN5 PPI. AID 651612. inhibition, % at 4 µM; in the data active = inhibition above about 23%;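 note: 0% = DMSO vehicle wells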
HNF4 split-luc – HNF4 split-luciferase signal hit, counter-screen | shares compounds with ABHD5 PLIN5 PPI | HNF4 dimerization, luminescence, biochemical | inhibition, % at 4 µM | actives 77% (n = 2,200);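 active = mean inhibition across replicate wells exceeding the computed hit threshold, cut at about 13% in these data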;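 note: light from luciferase halves that rejoin when HNF4 fusion proteins dimerize; 0% = DMSO only wells and the 100% control is not given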
Target sequence (P41235 whole entry, looked up, the tested form may be a part): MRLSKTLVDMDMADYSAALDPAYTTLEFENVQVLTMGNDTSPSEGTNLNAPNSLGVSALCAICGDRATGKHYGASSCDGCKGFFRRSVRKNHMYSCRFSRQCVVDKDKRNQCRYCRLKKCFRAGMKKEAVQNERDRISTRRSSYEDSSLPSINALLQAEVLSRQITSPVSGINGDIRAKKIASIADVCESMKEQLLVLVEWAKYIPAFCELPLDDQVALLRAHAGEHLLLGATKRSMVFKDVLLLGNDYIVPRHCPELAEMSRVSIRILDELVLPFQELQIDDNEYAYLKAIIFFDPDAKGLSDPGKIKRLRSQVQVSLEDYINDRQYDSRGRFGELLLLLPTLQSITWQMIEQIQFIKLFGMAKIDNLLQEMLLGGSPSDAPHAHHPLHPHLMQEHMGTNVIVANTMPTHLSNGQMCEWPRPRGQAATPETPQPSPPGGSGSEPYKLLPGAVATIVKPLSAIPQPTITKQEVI
NOD2-RIPK2 conf – confirmation of human NOD2-RIPK2 interaction inhibitors | shares compounds with NOD2-RIPK2 inh | CHO cells, NOD2-RIPK2 BLA complementation, CCF4 FRET | inhibition, % at 4.98 µM | actives 70% (n = 1,200) | AID 624370;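 active = mean inhibition across replicates above a set limit taken from the earlier primary screen, cut at about 21% in these data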;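 note: 0% = DMSO-only wells and the high end = clavulanate BLA-blocked wells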
NOD2 BLA counter – NOD2-RIPK2 counterscreen BLA reporter activity; shares compounds with NOD2-RIPK2 inh; CHO BLA reporter, CCF4 FRET ratio; inhibition, % at 4.98 µM; actives 57% (n = 1,200);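 active = mean inhibition above the low-control mean inhibition plus three low-control SD, cut at about 11% in these data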;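 note: 0% = DMSO only wells and 100% = clavulanate high control wells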
rCAG binder conf – r(CAG) RNA repeat binding, confirmation; shares compounds with rCAG binder; actives 70% (n = 4,300); AID 652065; inhibition, % at 3 µM; TO-PRO-1 dye displacement fluorescence;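 active = inhibition above a per-plate cutoff, the mean inhibition of sample wells plus 3 SD, cut at about 35% in these data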;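 note: loss of TO-PRO-1 fluorescence as compound displaces dye from 1x1 AA loop RNA; 0% = DMSO only wells and 100% = 100 µM mitoxantrone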
DNA CAG counter – counter-screen for rCAG RNA binders: DNA CAG dye complex inhibitors | inhibition, % at 3 µM | d(CAG) DNA oligo TO-PRO-1 dye displacement, fluorescence | AID 652068 | actives 94% (n = 4,300) | shares compounds with rCAG binder;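 active = inhibition above its plate's cutoff, the mean test-well inhibition plus 3 SD, cut at about 4.8% in these data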;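 note: 0% = DNA dye mix with DMSO and 100% = 100 µM mitoxantrone; hits displace the dye from DNA and so lower well fluorescence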
* = called active by the depositor; . = no result given. In the library only some 3.3% were active in any assay of this set; here they are far more common.

SMILES	ABHD5 PLIN5 PPI	NOD2-RIPK2 inh	PRMT1 FP inh	TLR4 MyD88 comp	TLR9-MyD88 inh	rCAG binder	ABHD5 PLIN5 conf	HNF4 split-luc	rCAG binder conf	DNA CAG counter	others
O=C(C(Br)=Cc1ccccc1)c1ccccc1	51*	33*	8	.	3	-1	83*	98*	.	.	NOD2-RIPK2 conf=65*;NOD2 BLA counter=22*
O=C(/C=C/c1ccc(O)c(O)c1)c1ccc(S(=O)(=O)N2CCCCCC2)cc1	32*	3	3	-9	-2	46*	70*	67*	48*	26*
O=C1C(=C(I)I)c2ccccc2-c2ccccc21	43*	68*	12	.	14	7	101*	102*	.	.	NOD2-RIPK2 conf=84*;NOD2 BLA counter=7
CCCCCn1nnnc1C1(C)Cn2nccc2C(=O)N1Cc1ccco1 (centres undefined)	.	.	1	.	.	7	.	.	.	.
COC(=O)C[C@@H]1C=C[C@H](NC(=O)c2ccccc2)[C@@H](CO)O1	-1	-2	-2	.	.	3	.	.	.	.
OC1CCC(Nc2ncnc3sccc23)CC1 (centres undefined)	-5	-11	3	.	-12	0	.	.	.	.
O=C1NC(=Nc2ccccc2)S/C1=C\C=C\c1ccco1	25*	-11	21	9	4	69*	36*	55*	62*	30*
Cc1cc(CN(C)C(=O)c2cc(COc3ccc(F)cc3Cl)on2)n[nH]1	-1	-4	2	-2	6	-3	.	.	.	.
O=C1N/C(=C/c2ccc(N3CCOCC3)o2)C(=O)N1c1ccccc1	80*	40*	46*	2	9	7	63*	99*	.	.	NOD2-RIPK2 conf=5;NOD2 BLA counter=5
Cc1[nH]c(C)c(C(=O)/C=C/c2ccc([N+](=O)[O-])cc2)c1C	25*	4	2	.	-1	5	39*	44*	.	.
Cc1ccc(S(=O)(=O)N(C(=O)c2ccco2)c2cc3sc(=O)oc3c3ccccc23)cc1	31*	-10	84*	-3	-8	88*	-18	109*	40*	17*
CCOc1ccc(S(=O)(=O)N(C(=O)c2ccco2)c2cc3sc(=O)oc3c3ccccc23)cc1	35*	-2	93*	3	-15	78*	-62	34*	48*	26*
Cc1ccc(NC(=O)C2=C(c3ccccc3)S(=O)(=O)CCS2(=O)=O)cc1	83*	56*	62*	14	9	1	100*	110*	.	.	NOD2-RIPK2 conf=78*;NOD2 BLA counter=10
NC(=O)c1ccc(NC(=O)COC(=O)c2ccc(Br)c(S(=O)(=O)N3CCOCC3)c2)cc1	-4	-4	-4	.	-1	4	.	.	.	.
O=C(O)COc1ccccc1/C=C1\C(=O)Nc2ccc(Br)cc21	34*	-13	0	.	1	43*	42*	44*	26	5.7*
Cc1nc2ccc(NC(=O)c3ccc(Cl)c([N+](=O)[O-])c3)cc2s1	0	-8	1	2	-6	1	.	.	.	.
COc1ccc(NC(=O)CSc2nnc(NC(=O)c3ccc(S(=O)(=O)N4CCOCC4)cc3)s2)cc1	1	3	2	-7	-1	2	.	.	.	.
O=[N+]([O-])c1ccccc1S(=O)(=O)Nc1nc2ccccc2s1	-6	-5	2	.	2	10	.	.	.	.
COc1cccc(/C=C/C(=O)c2ccc(NS(=O)(=O)c3ccc(C)cc3)cc2)c1	32*	1	1	-1	2	35*	80*	61*	62*	21*
CCC(C)Oc1ccc(/C=C/c2[nH]c(=O)[nH]c(=O)c2[N+](=O)[O-])cc1OC (centres undefined)	35*	-2	-2	-4	2	36*	77*	72*	24	4.9*
C[C@@H]1CN(C(=O)OC(C)(C)C)CCN1c1ccc(N2CC[C@H](O)C2)c(C#N)c1	.	.	10	.	.	1	.	.	.	.
O=C1c2ccccc2C(=O)N1CCCCSc1nc2ccccc2c(=O)n1CCCN1CCOCC1	7	-9	1	10	-8	-8	.	.	.	.
C=C1C(=O)OC2CC1C(O)CC(C)=CCCC(C)=CC(O)CC2C (centres undefined)	55*	23*	0	.	1	-1	81*	61*	.	.	NOD2-RIPK2 conf=19;NOD2 BLA counter=13*
c1cnc2nc3c4ccccc4c4ccccc4c3nc2c1	7	-2	0	.	0	10	.	.	.	.
COc1ccccc1/C=c1\sc2nc(-c3cccs3)nn2c1=O	.	.	.	-4	.	.	.	.	.	.
SMILES	ABHD5 PLIN5 PPI	NOD2-RIPK2 inh	PRMT1 FP inh	TLR4 MyD88 comp	TLR9-MyD88 inh	rCAG binder	ABHD5 PLIN5 conf	HNF4 split-luc	rCAG binder conf	DNA CAG counter	others
O=C(CCCN1C(=O)C2CC=CCC2C1=O)Nc1cccc(F)c1 (centres undefined)	0	-10	-1	.	-3	-2	.	.	.	.
CC(/C=C1\SC(=S)N(CCC(=O)Nc2nc(C)cs2)C1=O)=C\c1ccccc1	2	0	0	.	-4	7	.	.	.	.
Nn1c(COc2ccccc2F)nnc1SCC(=O)NC1CCS(=O)(=O)C1 (centres undefined)	2	-3	-3	.	-9	2	.	.	.	.
COc1ccc(C(C(=O)Nc2c(C)cccc2C)n2c(=O)c(-c3ccco3)nc3ccccc32)cc1 (centres undefined)	81*	8	13	.	.	38*	98*	48*	15	10*
Cc1ccc(S(=O)(=O)Nc2nc3ccccc3nc2NCc2ccco2)cc1C	28*	-25	4	-6	0	47*	15	27*	53*	20*
COc1ccc(/C=C\c2nc(O)c([N+](=O)[O-])c(=O)[nH]2)cc1O	23*	-6	-1	.	4	3	27*	30*	.	.
Cc1cc2c(c(=O)o1)[C@@]1(C(=O)N(C)c3cccc(Br)c31)C1=C(CCCC1=O)O2	.	.	1	.	.	0	.	.	.	.

Source: PubChem
